# In the supplement of paper PMC12067093, “Discovery and optimisation of a covalent ligand for TRIM25 and its application to targeted protein ubiquitination” (Chemical Science, 2025):
# About 21,000 targets were measured; listed, in parts, are those with the largest changes and a random draw of the rest.
# Molecular target: DDX39B_Q13838_165_NCPHIVVGTPGR (UniProt Q13838)
# Test: probe-labelled cysteine peptide fold change vs DMSO (competition) (log2 fold change); higher = less target engagement (more negative = stronger competition)
# Settings: THP-1, incubation time: 4 h
# 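Further: competitive profiling in live THP-1 cells: cysteine peptides tagged with an iodoacetamide desthiobiotin (IA-DTB) probe, intensity after compound treatment relative to DMSO-treated cells.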
# UniProt Q13838, sequence (Q13838 whole entry, looked up): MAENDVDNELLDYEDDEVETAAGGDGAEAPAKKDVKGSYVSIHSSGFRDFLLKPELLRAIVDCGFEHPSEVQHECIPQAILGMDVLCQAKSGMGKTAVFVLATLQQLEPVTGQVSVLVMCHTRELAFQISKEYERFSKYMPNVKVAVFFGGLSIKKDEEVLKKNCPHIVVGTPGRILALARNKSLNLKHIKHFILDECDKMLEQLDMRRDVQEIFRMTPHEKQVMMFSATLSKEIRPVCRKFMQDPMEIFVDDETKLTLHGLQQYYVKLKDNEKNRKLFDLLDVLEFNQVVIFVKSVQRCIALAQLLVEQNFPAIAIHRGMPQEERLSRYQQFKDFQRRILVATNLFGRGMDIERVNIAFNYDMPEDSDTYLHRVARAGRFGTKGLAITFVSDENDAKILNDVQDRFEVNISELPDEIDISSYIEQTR
smiles,measurement,setting,value
Cc1cc(C(=O)N2CCCN(C(=O)CCl)CC2)ccc1-c1ccccc1 [compound 10],probe-labelled cysteine peptide fold change,10 µM,0.0169
same,probe-labelled cysteine peptide fold change,50 µM,0.0264
